# Source: PubChem BioAssay AID1508600 (Functional Genomics Laboratory (NCATS/FGL), 2020)
# Hit rate of the full screen: of about 53,000 sequences, about 3,700 (7%) were called active. The sample as a whole holds a higher share of actives than the screen did. Unmarked numbers belong to inactive results.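 Rule for the calls: active = gene knockdowns whose robust z-score for IL-1 alpha signal is at least 2 or at most -2, so actives lie on both sides; inactive = the rest.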
# Assay: Components of the Cytosolic LPS Sensing Pathway: Gene Identification via Genome-wide siRNA Screen;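 note: robust z of the log signal after scaling to non-targeting control siRNA wells of the plate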
# Details: RAW264.7 macrophages, IL-1a HTRF, actives lie on both sides, screened at 100 nM (by protocol), cells primed 5 h with Pam3CSK4 first
# Summary of the method: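 Using IL-1a HTRF as read-out, the screen measured release from RAW264.7 cells after 48h siRNA knockdown (100 nM), 5 h Pam3CSK4 priming and 24 h cytosolic LipidA. Values were expressed relative to negative-control wells as robust z-scores.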
row,Sequence,z-score
1,GCGACGGAAGUCUUUAUUATT against Nostrin,-0.163
2,CCUAAGGCAAUCCCUAUUGTT against Gprasp1,-0.424
3,GCUUCAAUAACUGCGCAAGTT against Zkscan2,0.547
4,GAUCCCUGGAUUGUGGAGUTT against 2310057N15Rik,0.26
5,GGCUCUAAUGUAAUGAAUCTT against Fgf10,0.259
6,GCUUUAUUGACACGACCCGTT against Rbm19,0.184
7,GGAUAACUGCUUCAUUUCCTT against Agbl1,0.62
8,GCCAUUAUGACAGAACGCATT against Adra1d,-0.606
9,CGAAACACCAGAUGUAUUCTT against Gck,-0.551
10,GGUACUGGAAGAGGAGGUATT against Ppil3,-0.507
11,GCAAGAAGGUUAUUCUAUATT against Atxn3,0.399
12,GGUUCUAAUAAAAAUCGGUTT against Pcdhb1,0.659
13,CCGGAGUAACUCUCUAACATT against Apbb3,-0.291
14,GGAGUGCAUGACUCAGCUUTT against Olfr926,-1.54
15,GAGCUUCUAAUUCACCCUATT against Abcc6,0.181
16,GGAAGCUUUUGUCGGUCCATT against Hap1,-0.361
17,GGACUGGUGGACAUAUGAATT against Os9,2.81 (active)
18,CCCUCGUCUGAAAUGGAAATT against Nploc4,-2.02 (active)
19,GGAAAUGUUUCUGUUCAUUTT against Nipsnap3b,0.295
20,GGGCUCCUUCCUUGAAAAGTT against Dclre1c,0.365
21,GGAGAAGAAGCUGGACCAGTT against Atp5o,0.348
22,GGCUGGAUGUAGAAAAUAUTT against Aspm,-2.1 (active)

row,Sequence,z-score
1,CGAGAAGGGUCAUAUGAGCTT against Rbp4,-1.84
2,GGACCAUUAAACUAAAUGGTT against Tpte,-0.592
3,GCCUGUGGUGAUUCUCUUGTT against Tmem53,-0.093
4,GGUGGCAGACUGUGUUUAUTT against B3gnt8,-2.08 (active)
5,GCCUUGGCUGAAACUCUCATT against Cybb,0.612
6,CCUAGAAAAGUCAUUGUCATT against 3010003L21Rik,-2.08 (active)
7,GGUUGGACAAAAAGAAUCUTT against Ifngr1,0.507
8,GAGUAGGAAUUAGAAUGAUTT against Tmem47,-0.00808
9,GGCUUACUAACAGUUUUUGTT against Gem,-0.29
10,GCUAAUGACACCACUUUUGTT against Aldh9a1,-0.379
11,GGGCUAUCUUCUGAUUGGCTT against Zp3r,-2.45 (active)
12,GGCUUAUGUGAUUUUGAUUTT against Gpr63,-0.628
13,GGUGCAGAAGCUCAAGUUCTT against Cpne2,2.44 (active)
14,GGCACUUUUGAUUUCAGAUTT against Nrd1,3.52 (active)
15,CCUUGUCCCUUUACCUCAATT against Plk5,-1.39
16,GGAUUUAAAUCACCUGUAATT against Tdpoz1,-0.864
17,CCUUAGGCAUGGUCUGGACTT against Gal3st2,0.897
18,GGGACAUUAAUAAACCUGATT against Omg,-0.269
19,GGAAAAAUCCAAGAAGCAATT against Zc3h11a,-1.09
20,GGAAAAUCUUAGGAAGAUGTT against Elf4,-0.39
21,GGCUUUCCCAAAGACUUCUTT against Col11a2,0.518
22,CCAUCAUUUAUGAAGACCCTT against Dcaf7,-1.44

row,Sequence,z-score
1,GGUGCUCAAUAAAUGUAAATT against Cd151,-1.26
2,CCUAUAUGACAAAAGACAGTT against Glra2,-0.168
3,GGUGACAAAGGUGUUAGAATT against Itpkc,-0.252
4,GCUCUGAUCAUUUGACUUGTT against Ovca2,0.128
5,GGAAAACUUUAGCUACAAATT against Ppp4r4,-0.231
6,GGACACAAUCCAGAACCAGTT against Angpt4,-0.189
7,CCCUAUACAGCGUACCCAATT against Eya2,-0.754
8,GCCCUUACAUUUUAUACUATT against Zfp93,1.1
9,GGUAAGCUAGGUUGCCCACTT against Gabarapl1,1.91
10,GGUAGAUGAUAAUUUCACUTT against 4930595M18Rik,-0.894
11,GGUAGAAGAGAGUAUCAACTT against Commd1,1.28
12,GGAGAUCCUAGGCUUGAACTT against Vsx2,0.279
13,GGGAUAAAGAGCAAAGAAUTT against Trdv2-2,-0.466
14,GGAAAGUGAUGUCACAAAATT against G3bp1,1.31
15,GGUUGCUUGGAAUUAAAAGTT against Klhl1,-1.58
16,GGACCACAGAAGUUCUCAUTT against Pira2,-2.88 (active)
17,GGGCAAGUAUGGGCAGUUCTT against Ppp1ca,0.0965
18,AGUGGGCUUCAAAUUUCCATT against Aym1,-0.551
19,GGUCUCCCUUCAGUAUGAGTT against Cela3b,-0.602
20,GGUAUGAGUACAAAUACUGTT against Tek,1.97
21,GGAAGAGAAGCUGAACAAGTT against Gja1,2.53 (active)
22,GGAGUCACCAGACUUGUGUTT against Svs3b,0.637

row,Sequence,z-score
1,GGCUUUCAUUCUGCAGCUATT against Olfr1089,-2.13 (active)
2,CCUAUCUCUUAGCAAAGAUTT against 2010003K11Rik,2.87 (active)
3,CCUGCAUUAUUUAUGAAAGTT against Mfap3l,-0.449
4,GCGUGUACAAGGCUAUUCATT against Stk4,1.19
5,GGGAGAGUGGAUCAUCAAUTT against P2ry10,-0.0942
6,GGCCGACAAUUUGUCAGUUTT against Uaca,-1.19
7,GGAGGACUCAGCACUCUUUTT against E130311K13Rik,-0.769
8,GGACAAACAGCUUCAAGAUTT against Psmd2,-2.26 (active)
9,GGUCUUUGAGGAAAGAGGUTT against Hemk1,-1.59
10,GGAAUAGUGGCUUCUUUUATT against Rsph3a,-0.00182
11,GGCAAUUCAAACAAUGCAGTT against Orm1,-1.41
12,GGAGCAUUCUCCAUCUAGCTT against Dennd2d,-1.41
13,CGAGUUAGUUUUUCUGGGCTT against Tctex1d4,0.997
14,GGACCAUGAGGGAAUACAGTT against Bdkrb2,4.91 (active)
15,CCAAGUUAGUGGAUGAAUGTT against Ugt2b35,-0.555
16,GGCUAAAGAGUCCUCGGUGTT against Serpina5,0.594
17,CCGGUUUCAAAUUGCCACUTT against Psmb4,-2.73 (active)
18,GGCUCCAAAUCAAACUCUATT against Eif4e3,2.19 (active)
19,GGUACUGGAAAGAAAUGAGTT against Exph5,0.356
20,CCGACUGCUCGUAAAUUCATT against Ndufa12,2.79 (active)
21,GGAGAUGAAGUGGACAGACTT against Anapc13,1.02
22,GGAGAUCGAUGGAGACUUCTT against Sftpa1,-0.773

row,Sequence,z-score
1,GGACUUCUUCACCAUCUGGTT against Lcat,-1.3
2,GGAGUGAGACAAGUGUAUGTT against Sprr1a,-0.0345
3,GCUAAACAUAAAAAUCGACTT against Garre1,-1.27
4,GCUCUGAUAUUCUCAUCAATT against Olfr39,1.25
5,GCGAGAGUUUUUCUUCAACTT against Hoxc11,0.385
6,GCAUUACUAAUCAAAGUGGTT against Abcb1b,-0.78
7,GGUCCAAGCCUUUUCUAGATT against Glmp,0.305
8,GGAUACAAUGCAACUGUCCTT against Kif4,-1.08
9,GGAGGUAAAAGAUGAGAAATT against Plekho1,1.57
10,CCAGUGAUUAUCUUUAAUGTT against Slc9c1,-0.435
11,GGUACUUUUACUCCCGAAGTT against Lgals3bp,-2.05 (active)
12,GGCGACACAUUAAAAUAGUTT against Mepe,2.19 (active)
13,CGCGUUUCGUGUUUCAAAATT against Mus81,-0.464
14,GCUUACCUUUGGAUUCAAATT against Cd68,-0.446
15,CGUAGAAGUUGAUGAGUCATT against Numb,-1.05
16,CCAAACCUAUUCUGAGAUGTT against Klrg2,-0.0403
17,GGUUAAGGAGAAAUGUGAUTT against Mob3a,-0.0804
18,GGAAGAUGUCCAAACCCGCTT against Tspan4,0.671
19,GGAGCUGUUGAAAGAAUAUTT against Relt,2.63 (active)
